Screening data deposited in PubChem BioAssay by National Center for Advancing Translational Sciences (NCATS).
Most compounds without a hit are left out; they make up all but 11% or so of the library.
VDR inhibitor: vitamin D3 receptor (human) inhibition; 400,000 compounds, 0.93% hits; Potency, µM, for the others: max response, negative = inhibition, actives largely listed as inhibitors; AID 504847; VDR-SRC2-3 peptide fluorescence polarization, 2 h; further: on the % scale 0 is the no-effect control and ±100 the full control effect
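Fluorescence polarization assay measuring small-molecule disruption of VDR binding to the coregulator peptide SRC2-3. Compounds were pin-transferred (23 nl) into the reagent mix and incubated 2 h at room temperature before reading.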
G9a block: G9a (human) methyltransferase inhibition; Q96KQ7; G9a H3K9 monomethylation, AlphaScreen, 2 h; Potency, µM (top dose mostly 102 µM), for inactives: at the highest dose activity, negative = inhibition, actives largely listed as inhibitors; 350,000 compounds, 8.8% hits; further: on the % scale 0 is the no-effect control and ±100 the full control effect; nearly all actives have a fitted effect of over 75% in size
Target sequence (Q96KQ7 913-1193 limits assumed): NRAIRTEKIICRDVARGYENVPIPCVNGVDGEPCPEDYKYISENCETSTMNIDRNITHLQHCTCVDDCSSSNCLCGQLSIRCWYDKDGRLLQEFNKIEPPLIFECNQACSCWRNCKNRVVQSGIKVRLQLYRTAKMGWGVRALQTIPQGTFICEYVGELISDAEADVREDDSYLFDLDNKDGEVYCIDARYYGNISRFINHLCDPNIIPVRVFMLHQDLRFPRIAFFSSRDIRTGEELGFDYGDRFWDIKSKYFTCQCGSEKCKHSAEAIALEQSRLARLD
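Signal arises when biotinylated H3K9 peptide, once monomethylated, bridges streptavidin donor and antibody-captured acceptor beads. Enzyme at 20 nM was preincubated 15 min with test compounds; peptide 500 nM and SAM 20 uM then reacted for 2 h.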
JMJD2A Tudor inh: inhibitors of human JMJD2A Tudor domain. Potency, µM (titrated, usually from 114 µM), for inactives: at the top dose activity change, negative = inhibition, hits mostly inhibitors. 390,000 compounds, 4.4% hits. AlphaScreen JMJD2A-Tudor / H3K4me3 peptide binding. O75164; further: on the % scale 0 is the no-effect control and ±100 the full control effect; nearly all actives have a fitted effect of over 50% in size
PLK1 PBD inh: PLK1 (human) polo-box domain binding inhibition | AID 720504 | P53350 | Potency, µM, for inactives: max response, negative = inhibition, actives largely listed as inhibitors | Plk1 PBD binding of FITC phosphopeptide, fluorescence polarization | 360,000 compounds, 2.8% hits; further: series mostly up to about 57 µM; on the % scale 0 is the no-effect control and ±100 the full control effect; nearly all actives have a fitted effect of over 65% in size
BAZ2B inh: inhibitors of human BAZ2B bromodomain | Q9UIF8 | AlphaScreen BAZ2B-H3K14Ac peptide displacement | Potency, µM (top dose mostly 114 µM), for inactives: at the top dose activity change, negative = inhibition, hits mostly inhibitors | 360,000 compounds, 4.4% hits | AID 504333; further: on the % scale 0 is the no-effect control and ±100 the full control effect; nearly all actives have a fitted effect of over 60% in size
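BAZ2B 50 nM plus b-H3(5-23)K14Ac 50 nM, PBS pH 7.4/0.01% Tween-20, 30 min RT; compound added (max 110 uM), 30 min RT; streptavidin donor/Ni-chelate acceptor beads 10 ug/mL final, 20 min dark; AlphaScreen read.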
HP1b binding inh: blocks HP1-beta chromodomain binding to methylated histone tails; AlphaScreen HP1-beta / biotin-H3K9me3 peptide binding; 390,000 compounds, 0.56% hits; P83916; Potency, µM (highest dose often 114 µM), inactives show at the top dose activity change, negative = inhibition, most hits filed as inhibitors; further: nearly all actives have a fitted effect of over 70% in size
Target sequence (P83916 whole entry, looked up): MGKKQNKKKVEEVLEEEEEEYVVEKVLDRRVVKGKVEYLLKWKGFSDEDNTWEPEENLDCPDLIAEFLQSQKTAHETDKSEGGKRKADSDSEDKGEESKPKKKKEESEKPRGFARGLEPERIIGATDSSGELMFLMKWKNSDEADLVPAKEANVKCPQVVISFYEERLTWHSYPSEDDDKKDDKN
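HP1-beta protein (50 nM final) preincubated 30 min at room temperature with biotinylated H3(1-18)K9me3 peptide (50 nM) in PBS pH 7.4, 0.01% Tween-20, then compound added for 30 min. AlphaScreen streptavidin donor/nickel chelate acceptor beads (10 ug/mL final), 30 min dark, luminescence read.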
Starred values were filed as active, the others as inactive; ? = inconclusive; nt = not tested or not shown; [ ] = another dose, or the depositor's remark. The call rests on the fitted dose curve; in most records, active means well fitted curve in the direction sought with a large enough effect; inconclusive means small, poorly fitted or top-dose-only effect, or another doubt; inactive means no such curve, though single readings can be large; an effect the other way counts as inactive or inconclusive. Potency means the concentration at half of the fitted maximal effect.

SMILES	VDR inhibitor	G9a block	JMJD2A Tudor inh	PLK1 PBD inh	BAZ2B inh	HP1b binding inh
O=C1OCC(CO)(CO)N=C1NNc1ccccc1Cl	-1.0%	5.62µM*	?	-8.8%	-5.4%	-6.0%
COC(=O)[C@H](C)NC(=O)/C=C/c1ccc(OC)cc1	-7.9%	70.8µM*	-6.2%	-0.5%	1.2%	35.5%
CC(C)Cc1ccc(CN2CCCC(NC(=O)CCN3CCCCC3=O)C2)cc1 (stereo unspecified)	19.0%	-9.1%	-11.0%	7.5%	-4.7%	38.9%
CCn1c(C)nc2cc(C(=O)NNS(=O)(=O)c3c(F)cc(F)c(Cl)c3F)ccc21	-10.2%	39.8µM*	25.1µM*	-9.0%	-19.8%	17.1%
C/C=C/C=C/C(=O)N1CC2(CC(c3cccc(NC(=O)/C=C/C)c3)=NO2)C[C@@H]1C(N)=O (stereo partly specified)	-11.4%	?	-30.3%	-17.4%	-1.6%	14.2%
Cc1nc(=O)c(-c2ccccc2)c(C)n1-c1cccc(/C=C/C(=O)O)c1	-14.5%	-0.4%	-3.7%	-8.5%	-0.5%	29.7%
Cc1ccc2c(c1)C(=O)C(=O)N2Cc1ccc(Cl)cc1	25.1µM*	nt	?	?	nt	-5.5%
Cn1c(NCc2cccc(Cl)c2)nc2ccccc21	23.6%	-2.2%[59 µM]	-21.5%	nt	1.5%	22.0%
Cc1cc(C(=O)Nc2nc(C)c(C(=O)N(C)C)s2)ccc1[N+](=O)[O-]	-10.0%	-3.6%[59 µM]	-12.5%	3.4%	-5.5%	18.3%
Cn1c(-c2ccccc2)c(C(=O)CC#N)c2ccccc21	-14.1%	-0.6%	-5.0%	-6.1%	-8.6%	19.8%
CCN(CC)c1ccc(C=Nc2ccc(C)cc2)c(O)c1	-1.1%	?	-1.7%	-11.2%	14.3%	72.3%
COc1cccc(CNc2sc3c(c2C(=O)Nc2ccc(OC)cc2OC)CCC3)c1	0.9%	12.6µM*	?	nt	-17.6%	?
O=[N+]([O-])c1cc(CN2CCCC2)ccc1Sc1ccc(Cl)cc1	-3.9%	35.5µM*	35.5µM*	1.5%	39.8µM*	39.8µM*
CCOC(=O)c1c(SCCN2CCCC2)n(-c2ccccc2)c(=S)n(-c2ccccc2)c1=O	70.8µM*	nt	-11.1%	-26.9%	nt	-4.4%
Cc1ccc(-c2nnn(CC(=O)N(CC(=O)NC3CCCCC3)c3cccc(F)c3)n2)o1	-17.8%	-1.0%	-4.2%	0.6%	3.6%	9.9%
N#Cc1c(N)n(-c2ccccc2)c(=O)c2cc([N+](=O)[O-])ccc12	44.7µM*	nt	-5.8%	-14.8%	3.8%	-35.3%
O=C(NCc1ccc(Cl)cc1)Nc1ccc(F)cc1	2.6%	-3.4%	-15.4%	-8.1%	0.6%	24.4%
O=c1[nH]c(N/N=C/c2cc3c(cc2[N+](=O)[O-])OCO3)nc2ccccc12	-10.8%	17.8µM*	-7.1%	2.0%	-36.0%	48.2%
CCN1CCN(CC(=O)N/N=C/c2cc(Br)cs2)CC1	-15.9%	nt	3.98µM*	-14.5%	25.1µM*	?
CCOc1ccccc1OCCOCCN1CCN(Cc2ccccc2)CC1	-6.2%	nt	0.794µM*	-4.4%	17.8µM*	?
O=[N+]([O-])c1ccccc1NC(=S)N/N=C/c1ccc(O)c(O)c1	?	nt	?	11.9µM*	10µM*	8.91µM*
O=C(CCC1N=C2c3ccccc3N=C(SCc3cccc(F)c3)N2C1=O)NCCc1ccccc1 (stereo unspecified)	3.5%	-2.6%[59 µM]	-32.0%	nt	-10.7%	36.3%
Cc1c(Cc2ccccc2)c(=O)oc2c(O)c(O)ccc12	6.2%	3.98µM*	44.7µM*	0.0%	39.8µM*	?
CCOC(=O)c1c(CSC(=N)N)n(-c2ccccc2)c2cc(Br)c(OC(C)=O)cc12	-13.6%	50.1µM*	?	-10.5%	?	-14.7%
C=C(C)C(=O)Nc1cccc(C2=NOC3(C2)C[C@H](C(N)=O)N(C(=O)CC)C3)c1 (stereo partly specified)	-22.3%	?	7.94µM*	-22.3%	3.55µM*	10µM*
CCOCC(O)CNc1ccccc1 (stereo unspecified)	10.0%	-6.8%[59 µM]	-4.3%	-5.4%	9.5%	24.3%
O=C(NS(=O)(=O)c1ccc(F)cc1)O[C@@H]1C(=O)c2cc(Br)ccc2O[C@H]1c1ccc2c(c1)OCO2	-5.8%	nt	nt	nt	nt	nt
